Experimental data reported in PubChem BioAssay AID504834 (National Center for Advancing Translational Sciences (NCATS), 2011).
“And” between values parts separate entries of the source, which are not always exact repeats. Equal entries are not always repeated. Out of some 320,000 compounds screened, about 22,000 (6.9%) were called active. Not shown: some 27% with an inconclusive outcome. The call rests on the fitted dose curve; in most records, active means well fitted inhibition curve with a large enough effect; inconclusive means small, poorly fitted or top-dose-only effect, or another doubt; inactive means no such curve, though single readings can be large or run the other way. The entries come from a sample that favours actives as a whole.

Test: Primary qHTS for delayed death inhibitors of the malarial parasite plastid, 96 hour incubation
Conditions: P. falciparum luciferase reporter growth; series mostly up to 28.7 µM; activity change, negative = inhibition: at the top concentration
Outline: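 Two parasite generations (96 h, 37 C, 5% CO2) of compound exposure in infected erythrocytes (0.05% parasitemia, 2% hematocrit). Luciferase-reporter P. falciparum; decreased luminescence indicates inhibited growth, aimed at apicoplast-acting delayed death.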
On the % scale 0 is the no-effect control and ±100 the full control effect; potency means the concentration at half of the fitted maximal effect.

Row | Structure (SMILES) | activity change, negative = inhibition | Potency
1 | COCCNC(=O)C(OC(=O)c1cccs1)c1ccc(F)cc1 (stereo not given) |  | 13.1 µM (active)
2 | Cc1ccc(C(=O)NCC(=O)OCC(=O)NC2CCCCCCC2)cc1 | 30.3% (inactive) | 
3 | CCn1cc(C(=O)N2CC(C)CC(C)C2)c(=O)c2cc(S(=O)(=O)N3CCCC3)ccc21 (stereo not given) | -6.11% (inactive) | 
4 | O=C(CN1C(=O)NC2(CCCC2)C1=O)OCCOc1ccc(F)cc1 | 52.9% (inactive) | 
5 | O=C(Nc1cccc(Cl)c1)C1CCCN(c2cnccn2)C1 (stereo not given) | 28.4% (inactive) | 
6 | COc1cc(NC(=O)C2=CC(c3ccc(C)cc3)=NS(=O)(=O)N2C)cc(OC)c1OC | -4.54% (inactive) | 
7 | CCCC(=O)Nc1nnc(-c2ccccc2)o1 | 3.75% (inactive) | 
8 | O=c1c2cc([N+](=O)[O-])ccc2nc2n1CCC2 | 0% (inactive) | 
9 | O=C(CCc1ccccc1)NCc1cccnc1 | 12.9% (inactive) | 
10 | CC(=O)C1=C(C)NC(=O)NC1c1ccc2c(c1)OCO2 (stereo not given) | 42.1% (inactive) | 
11 | COC(=O)C1CCN(C(=O)c2ccc3oc(Cc4ccc(Cl)cc4)nc3c2)CC1 | 1.63% (inactive) | 
12 | CCOC(=O)CCP(=O)(O)C(O)(c1ccccc1)c1ccccc1 | 6.27% (inactive) | 
13 | CCC(CC)c1nnc(NC(=O)/C=C/c2ccco2)s1 | -13.8% (inactive) | 
14 | CC(C)(O)c1ccccc1CC[C@H](SCC1(CC(=O)O)CC1)c1cccc(/C=C/c2ccc3ccc(Cl)cc3n2)c1 | -16.4% (inactive) | 
15 | CCOC(=O)C1CCN(C(=O)CSc2cc(=O)n(C)c3ccccc23)CC1 |  | 2.33 µM (active)
16 | CCN1CCN(Cc2c(O)ccc3c(=O)c(-c4ccc(OC)c(OC)c4)c(C(F)(F)F)oc23)CC1 | 90% (inactive) | 
17 | Cc1ccc(S(=O)(=O)NC(=O)Nc2nc(-c3ccc(F)c(F)c3)cs2)cc1 | 34.1% (inactive) | 
18 | COc1cccc(NC(=O)c2cc(S(=O)(=O)N3CCc4ccccc43)cn2C)c1 | 2.69% (inactive) | 
19 | Cc1ccc(C2=NN(C(=O)CSc3nc(N)cc(N)n3)C(c3ccco3)C2)cc1 (stereo not given) | -26.7% (inactive) | 
20 | Cc1sc2ncnc(N3CCC(C(=O)Nc4nc5ccc(Cl)cc5s4)CC3)c2c1C | 36.2% (inactive) | 
21 | Cc1ccc(CC2C(=O)N(c3ccc(F)cc3)C(=O)C2C)cc1 (stereo not given) | 87.4% (inactive) | 
22 | CCCNC(=O)c1onc(CSc2ccc(F)cc2)c1C(=O)NC(C)C |  | 11.7 µM (active)
23 | Cc1cccc(N2CC(C(=O)Nc3ccccc3N3CCCC3)CC2=O)c1C (stereo not given) |  | 5.22 µM (active)
24 | COC(=O)C1[C@H]2SC(C)(C)C(C(=O)OC)N2C(=O)N1Cc1nc2ccccc2s1 (stereo not given in full) | -38.7% (inactive) | 
25 | CCCOc1ccc(CNC(=O)C2CCN(c3nn4c(=O)cc(C)nc4s3)CC2)cc1 |  | 11.7 µM (active)

Row | Structure (SMILES) | activity change, negative = inhibition | Potency
26 | CCC(=O)N1c2ccc(S(=O)(=O)NCc3ccco3)cc2CC1C (stereo not given) | 100% (inactive) | 
27 | COc1cc(Nc2nc3ccc(Cl)cc3n3cnnc23)cc(OC)c1OC | 7.11% (inactive) | 
28 | Cc1cc(C)cc(OCC(=O)OCC(=O)NC2CCCC2)c1 | -18.5% (inactive) | 
29 | Cc1nnc(NC(=O)Nc2ccc(Cl)c(Cl)c2)s1 | -59% (inactive) | 
30 | C[C@H](NC(=O)c1nc[nH]c1C(=O)NCC(=O)OC(C)(C)C)C(=O)OCc1ccccc1 | 63% (inactive) | 
31 | O=C(Nc1cccc(Cl)c1N1CCOCC1)c1cccnc1 |  | 9.28 µM (active)
32 | O=C(COC(=O)c1ccc(S(=O)(=O)Nc2ccccc2)cc1)NCC1CCCO1 (stereo not given) | 0% (inactive) | 
33 | Cc1ccc2nc(C)c3c(c2c1)N(c1ccccc1)CC3 |  | 6.57 µM (active)
34 | O=C(OCc1ccc([N+](=O)[O-])cc1)C1CC(=O)N(Cc2ccccc2Cl)C1 (stereo not given) | 58.7% (inactive) | 
35 | CCOC(=O)C1=C(COC(=O)[C@H](C)NS(=O)(=O)c2ccccc2F)NC(=O)NC1C (stereo not given in full) | -11% (inactive) | 
36 | Cc1ccc(-n2c(C)cc(/C=C(\C#N)C(=O)NCC3CCCO3)c2C)cc1 (stereo not given) |  | 5.86 µM (active)
37 | CC(OC(=O)/C=C/c1ccccc1)C(=O)NC1CCCCC1C (stereo not given) | -13.5% (inactive) | 
38 | CC(C)c1ccc(Cc2nnc(NCCCO)[nH]c2=O)cc1 | -6.72% (inactive) | 
39 | COc1ccc(-n2nnnc2CNC(=O)c2ccc3ccccc3c2)cc1 | -2.21% (inactive) | 
40 | O=C(NCc1ccco1)C1CCCN(S(=O)(=O)c2cccc3nonc23)C1 (stereo not given) | 22% (inactive) | 
41 | CC(=O)COc1ccc2c(-c3ccccc3)cc(=O)oc2c1 | 13.2% (inactive) | 
42 | CCn1c(=O)c2cc(C(=O)Nc3cccc(C(C)=O)c3)sc2c2ccccc21 | 0.375% (inactive) | 
43 | CC[N+]1(C)CCCC(OC(=O)C(O)(c2ccccc2)c2ccccc2)C1 (stereo not given) |  | 8.49 µM (active) and 10.4 µM (active)
44 | O=C(Cc1cccc2ccccc12)NCCC1=CCCCC1 | 0% (inactive) | 
45 | Cc1ccc(CN2CCN(c3ncccn3)CC2)c(C)c1 | 0% (inactive) | 
46 | COc1ccc(S(=O)(=O)N2CCOCC2)c(C)c1C | 3.7% (inactive) | 
47 | CCOC(=O)[C@@H]1[C@H]2COc3ccc(Br)cc3[C@H]2N2C(=O)N(c3ccc(Cl)cc3)C(=O)[C@@]12C |  | 11.7 µM (active)
48 | CC(=O)c1ccc(S(=O)(=O)NCc2nnnn2-c2ccccc2)cc1 | -8.2% (inactive) | 
49 | CN(C)C(=O)COC(=O)c1cccc(S(=O)(=O)N2CC3(C)CC2CC(C)(C)C3)c1 (stereo not given) | -7.05% (inactive) | 
50 | Cc1ccnc(NS(=O)(=O)c2ccc(NC(=O)c3ccc(S(=O)(=O)N4CCOCC4)cc3)cc2)n1 | -31.3% (inactive) | 

Row | Structure (SMILES) | activity change, negative = inhibition | Potency
51 | CC(C)c1nccn1S(=O)(=O)c1cc([N+](=O)[O-])ccc1Cl |  | 11.7 µM (active)
52 | CN(c1ccccc1)S(=O)(=O)c1cccc(C(=O)NNC(=O)c2ccncc2)c1 | 36% (inactive) | 
53 | COc1cccc(C(=O)NNC(=O)/C=C/c2ccccc2)c1 | 1.13% (inactive) | 
54 | CC1CC(C)(C)n2c(O)c(N=NC(N)=S)c3cccc1c32 (stereo not given) | 11.4% (inactive) | 
55 | Cc1ccccc1NC(=O)c1cc(S(=O)(=O)Nc2cccc(C(=O)O)c2)ccc1Cl | 0% (inactive) | 
56 | CC(C[N+](C)(C)C)OC(N)=O (stereo not given) |  | 9.53 µM (active)
57 | O=C(C1CCN(Cc2ccc(Cl)cc2)CC1)N1CCN(Cc2ccc3c(c2)OCO3)CC1 | 4.83% (inactive) | 
58 | CC(C)(C)c1ccc(SCCc2ccncc2)cc1 | -26.6% (inactive) | 
59 | CN(C)CCn1c2c(c(SCC(=O)NCc3ccccc3)nc1=O)CCC2 | 7.34% (inactive) | 
60 | COC(=O)[C@@H](Cc1ccccc1)NC(=O)NCCc1ccccc1 | 25.5% (inactive) | 
61 | CCc1nccn1CCC(=O)N1CCCC(N2CCN(c3ccccc3F)CC2)C1 (stereo not given) | 40.6% (inactive) | 
62 | COc1ccc2[nH]c3c(=O)n(Cc4ccco4)cnc3c2c1 | 6.11% [at 5.75 µM] (inactive) | 
63 | Cc1ccc(C)c(NC(=O)COC(=O)CSc2ccccc2)c1 | -20.2% (inactive) | 
64 | CCCn1nnc(NC(=O)COc2ccc(CC)cc2)n1 | 5.36% (inactive) | 
65 | COc1ccccc1N=C1SCCCN1C | -24.4% (inactive) | 
66 | Cc1cc(OCCN2CCCC2)ccc1C(C)C | -17.9% (inactive) | 
67 | O=C(Nc1sc2c(c1C(=O)O)CCC2)c1ccccc1F | 1.99% (inactive) | 
68 | C[C@@H](O)c1nc2ccccc2n1N | -9.87% (inactive) | 
69 | COc1ccccc1OCc1ccc(C(=O)NC(C)c2ccccc2)o1 (stereo not given) | 220% (inactive) | 
70 | CCN1N=C(c2ccccc2)CCC1=O | 49.6% (inactive) | 
71 | COCCN(C(=S)Nc1ccccc1OC)C1CCN(C(C)C)CC1 | -15.9% (inactive) | 
72 | Cc1ccc(C(=O)Nc2ccn(C)n2)cc1 | 33.8% (inactive) | 
73 | COc1ccc2c(C)c(CCC(=O)NC3CC3)c(=O)oc2c1C |  | 4.15 µM (active)
74 | CCOC(=O)N1CCN(Cc2nc3cc(NC(=O)CC)ccc3n2CC)CC1 | -12.6% (inactive) | 
75 | CCOC(=O)c1c(NC(=O)CSc2nccc(=O)[nH]2)sc(C)c1C | -0.0024% (inactive) | 

Row | Structure (SMILES) | activity change, negative = inhibition | Potency
76 | CC1CC(C)CN(C(=O)COC(=O)c2ccc3ncsc3c2)C1 (stereo not given) | -11.5% (inactive) | 
77 | CCCc1cc(=O)n2[nH]c(C)c(-c3ccc(Cl)cc3)c2n1 | -3.91% (inactive) | 
78 | C=CCc1ccccc1OCC(O)CN1CCN(CCO)CC1 (stereo not given) | -15.9% (inactive) | 
79 | COc1ccc(C(=O)NCC(c2ccco2)N2CCc3ccccc32)cc1OC (stereo not given) | -14.9% (inactive) | 
80 | O=C(NCc1ccco1)C1CCCN1S(=O)(=O)c1ccccc1C(F)(F)F (stereo not given) | -14% (inactive) | 
81 | CCn1cc(CN2CCC(C(=O)Nc3cccc(-c4cccc(Cl)c4)c3)CC2)cn1 | 26.2% (inactive) | 
82 | O=C(NC1CCN(Cc2ccccc2)CC1)c1c(F)cccc1F | 84.5% (inactive) | 
83 | CCc1ccc(CN(C)C(=O)CCc2nnc(-c3ccc(-c4ccccc4)cc3)o2)nc1 |  | 11.7 µM (active)
84 | Cc1noc(NS(=O)(=O)c2ccc(NC(=O)c3oc4ccc(F)cc4c3C)cc2)c1C | 1.56% (inactive) | 
85 | Cc1cc(=O)cc(C)n1-c1ccc(Cl)c(Cl)c1 | -1.31% (inactive) | 
86 | COCCn1nnnc1C(c1ccccc1Cl)N1CCN(c2ccccc2OC)CC1 (stereo not given) | -5.44% (inactive) | 
87 | COc1cc(OC)nc(NC(=O)CCl)n1 | 4.17% (inactive) | 
88 | CCc1nc(NCCO)c(C#N)c2c1CCCC2 | 8.09% (inactive) | 
89 | CCOC(=O)c1c(NC(=O)CN2C(=O)NC3(CCC(C)CC3)C2=O)sc(C)c1CC (stereo not given) | 0% (inactive) | 
90 | Cc1cc(C)cc(NC(=O)N(C)Cc2ccccc2)c1 | -14.3% (inactive) | 
91 | CC(=O)N(CCCN(C)C)c1nc2ccc(C)cc2s1 | 9.36% (inactive) | 
92 | O=C1C2CCCN2C(=O)N1CCCCN1CCN(c2cccc(C(F)(F)F)c2)CC1 (stereo not given) |  | 13.1 µM (active)
93 | O=C(NCCCN1CCCC1=O)c1cccc(S(=O)(=O)NCc2ccccc2)c1 | 0.384% (inactive) | 
94 | COc1ccc(C(=O)N2CCCCC2C(=O)Nc2ccc(-n3nc(C)cc3C)cc2)o1 (stereo not given) |  | 10.4 µM (active)
95 | CC(=O)Nc1cccc(OCC(=O)/C=C2\N(C)c3ccccc3C2(C)C)c1 |  | 0.828 µM (active)
96 | COc1cc(CNCc2ccc3c(c2)OCO3)c([N+](=O)[O-])cc1OC | 3.58% (inactive) | 
97 | Cc1[nH]n(C(N)=S)c(=O)c1N=Nc1ccc(Cl)cc1Cl | 51.3% (inactive) | 
98 | Cc1csc(NC(=O)CSc2nc(=O)cc(N)n2-c2ccc(F)cc2)n1 | 21.5% (inactive) | 
99 | Cc1ccc2c(c1)N(CC(=O)NCC1CCCO1)C(=O)CO2 (stereo not given) |  | 7.38 µM (active)
100 | CCOC(=O)c1[nH]ncc1CN1CCCC(C(=O)c2ccc(OC)cc2C)C1 (stereo not given) |  | 8.28 µM (active)
